HTT aggregate = mutant huntingtin aggregation inhibition; PC12 HttQ103-GFP aggregates, Acumen cytometry, 40 h; Potency, µM (highest dose often 46.1 µM), inactives show at the top dose activity change, negative = inhibition, hits mostly inhibitors; 1.1% of 220,000 active; further: potency means the concentration at half of the fitted maximal effect; on the % scale 0 is the no-effect control and ±100 the full control effect; nearly all actives have a fitted effect of over 60% in size
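PC12/HTTQ103-GFP, ecdysone-inducible; teb 100 nM; cpd qHTS titration; GFP aggregates read on laser cytometer, Ex 488/Em 500-530 nm.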
IMPase inh = IMPase inhibition in cells; P97697; 120,000 tested, under 10 active; inhibition (IP1 accumulation), % at 46.1 µM; CHO-M1 cells, IP1 accumulation, HTRF TR-FRET ratio; active means well fitted curve in the direction sought with a large enough effect in the signal ratio, not every such curve was filed as active; inconclusive means small, poorly fitted or top-dose-only effect, or a change in a side signal; inactive means no such curve, though single readings can be large or run the other way; the % refers to the signal ratio;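 further: cells stimulated with carbachol in lithium chloride buffer; plate controls were DMSO basal wells for no effect and reference inhibitor wells for full effect; higher means more IMPase inhibition seen as more IP1 and lower FRET ratio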
Target sequence (P97697 whole entry, looked up): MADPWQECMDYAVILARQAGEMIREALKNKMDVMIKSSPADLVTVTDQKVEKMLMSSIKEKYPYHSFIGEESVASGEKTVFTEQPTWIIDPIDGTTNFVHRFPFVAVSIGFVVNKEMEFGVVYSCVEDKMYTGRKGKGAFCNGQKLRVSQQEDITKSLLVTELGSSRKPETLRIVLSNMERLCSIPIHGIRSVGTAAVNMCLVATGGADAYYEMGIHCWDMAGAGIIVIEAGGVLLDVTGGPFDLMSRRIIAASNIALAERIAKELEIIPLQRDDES
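Cellular IMPase inhibition is scored as a rise in cytosolic IP1, detected by competitive TR-FRET between d2-labelled IP1 and a europium anti-IP1 antibody. M1-expressing CHO cells were stimulated with carbachol for 30 min at 37C, with lithium (50 mM LiCl) present in the buffer.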
IMPase Li inh = cell-permeable IMPase inhibitors with lithium potentiation | CHO-M1 cells, IP1 TR-FRET (IP-One), carbachol + lithium | Potency, µM (doses to about 59.4 µM), inactives show at the highest dose activity, negative = IMPase inhibition, hits mostly inhibitors | 0.35% of 210,000 active | AID 1457;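 further: IP1 builds up when IMPase is blocked and the TR-FRET signal falls; potency means the concentration at half of the fitted maximal effect; plate controls were basal vehicle for no effect and high inhibitor control for full effect; nearly all actives have a fitted effect of over 50% in size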
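Readout is a homogeneous TR-FRET IP1 immunoassay (Ex 320, Em 665 and 620), where raised cytosolic IP1 lowers signal. Cells were CHO-M1 treated 30 min at 37C with test compounds plus a little lithium; AC50 values came from Hill-equation fitting.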
NPSR antagonist = antagonists of human neuropeptide S receptor cAMP signaling | CHO-NPSR cells, cAMP TR-FRET, antagonist mode | 1% of 220,000 active | Potency, µM (top dose mostly 38.3 µM), for the others: at the highest dose activity change, negative = inhibition, usual class: inhibitors | AID 1461; further: potency means the concentration at half of the fitted maximal effect; on the % scale 0 is the no-effect control and ±100 the full control effect; nearly all actives have a fitted effect of over 50% in size
Target sequence (Q6W5P4 whole entry, looked up): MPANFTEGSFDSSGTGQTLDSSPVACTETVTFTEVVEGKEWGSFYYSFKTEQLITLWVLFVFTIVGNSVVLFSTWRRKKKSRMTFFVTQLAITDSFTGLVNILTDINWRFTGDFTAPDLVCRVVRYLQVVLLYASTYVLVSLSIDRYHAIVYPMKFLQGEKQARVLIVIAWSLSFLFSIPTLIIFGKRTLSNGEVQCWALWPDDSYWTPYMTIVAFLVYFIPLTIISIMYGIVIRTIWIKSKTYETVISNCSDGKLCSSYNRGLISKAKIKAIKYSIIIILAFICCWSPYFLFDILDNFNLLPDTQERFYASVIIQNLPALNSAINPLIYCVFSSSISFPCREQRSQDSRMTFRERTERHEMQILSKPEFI
HTT cytoprotect = Huntington cell model cytoprotection by ATP luminescence. PC12 HTT-Q103 induced, cytoprotection, ATP luminescence, 40 h. Potency, µM (titrated, usually from 56.4 µM), for the others: cytoprotection (ATP increase), actives largely listed as activators. 0.14% of 230,000 active; further: potency means the concentration at half of the fitted maximal effect; % of control where 0% means no effect; nearly all actives have a fitted effect of over 45% in size
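Compounds added alongside 100 nM tebufenozide, which induces toxic Q103 huntingtin exon 1-GFP in stable PC12 cells; surviving cells quantified by luminescent ATP measurement. Medium: phenol red-free DMEM, 5% equine and 5% calf serum.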
PNC inhibitor = inhibitors of perinucleolar compartment assembly | 3.1% of 140,000 active | AID 2417 | PC3M PTB-GFP, PNC prevalence imaging, 16 h; hits give low values | activity change (PNC), negative = inhibition, % at 10 µM;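 active means readout at or below -70, meaning at least 70% loss of cells showing the perinucleolar compartment, a nuclear body marking cancer cells; inconclusive means readout between -30 and a set limit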;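 further: plate controls were DMSO wells for no effect and camptothecin positive control wells for full effect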
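PC3M cells stably expressing PTB-GFP, 750–1000 cells/well, treated 16 h at 37 °C with compound (23 nl of library stock), in duplicate. After paraformaldehyde fixation and Hoechst stain, imaged at 20x; PNC prevalence scored by image analysis.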
* = called active by the depositor; ? = inconclusive; nt = no result shown; [ ] = remark or other dose. Only some compounds are listed: those with a hit (about 3.4% of all), similar ones and a draw of the others. Unless noted, the call rests on the fitted dose curve; in most records, active means well fitted curve in the direction sought with a large enough effect; inconclusive means small, poorly fitted or top-dose-only effect, or another doubt; inactive means no such curve, though single readings can be large; an effect the other way counts as inactive or inconclusive.

SMILES | HTT aggregate | IMPase inh | IMPase Li inh | NPSR antagonist | HTT cytoprotect | PNC inhibitor
COc1ccc(O)c(/C=N/Nc2nc3ccccc3[nH]2)c1 | -4%[9.22 µM] | nt | 8% | -18% | -57% | nt
CCCn1cc(NC(=O)c2cc3n(n2)C(C(F)(F)F)CC(c2ccccc2)N3)cn1 (stereo not drawn) | -3% | 3 | 5%[38.3 µM] | -15%[46.1 µM] | -19% | -87*
CC(C)(C)c1ccc(C(=O)N2CCC(=O)N(C(COCc3ccccc3)Cc3ccccc3)CC2)cc1 (stereo not drawn) | -8% | nt | 17% | ? | nt | -115*
O=C(O)c1ccccc1-c1c2ccc(=O)cc-2oc2cc(O)ccc12 | 0.032µM* | nt | -29% | nt | -125% | nt
O=C(CSc1nc(O)cc(=O)[nH]1)C1CC1 | 14% | 0 | -8%[38.3 µM] | -20%[7.67 µM] | 18% | -123*
Cc1cnc(CNc2ncnc3ccc(-c4cccc(C#N)c4)cc23)cn1 | nt | nt | 4% | nt | -20% | nt
Cc1cc(C)nc(SCc2nnc(SCC(N)=O)o2)n1 | -8%[9.22 µM] | nt | 8% | -8% | 25%[10 µM] | nt
CC1(C)CC(=O)C(C=NCCN2CCOCC2)=C(O)C1 | 8%[9.22 µM] | -2 | 1%[38.3 µM] | -18%[46.1 µM] | 2% | -96*
O=C1CC(c2nnc(Cc3ccc(F)cc3)o2)CN1c1ccccc1 (stereo not drawn) | nt | 7 | nt | nt | nt | nt
CC(=O)Nc1ccc2nc(CN3CCC(CO)(CCc4ccccc4)CC3)ccc2c1 | 23%[9.22 µM] | nt | nt | 4% | 18%[10 µM] | nt
CCOc1ccc(-n2c(SCc3cc(=O)oc4cc(C)ccc34)nnc2-c2cccnc2)cc1 | 31% | 13 | 18% | 0% | -4%[1.9 µM] | 34
CCOC(=O)c1sc(-c2ccc(Cl)cc2Cl)nc1O | -6%[9.22 µM] | nt | nt | 24% | 11%[10 µM] | nt
COc1cc2c(cc1OC)C1Cc3ccc(OC)c(OC)c3C[N+]1([O-])CC2 (stereo not drawn) | -3%[9.22 µM] | nt | nt | 26% | 4%[10 µM] | nt
O=c1c2ccccc2nnn1CSc1ccccc1 | -2% | 5 | -2% | -6%[46.1 µM] | -6%[10 µM] | ?
O=S(=O)(c1ccc(N2CCCC2)cc1)C(F)(F)F | 10µM* | 4 | 25%[38.3 µM] | 29%[46.1 µM] | -3% | -24
CCC/C=C(\CCC)C(NS(C)(=O)=O)c1ccccc1 (stereo not drawn) | nt | nt | -3% | nt | -27% | nt
CN(C)c1ccc(-c2nc3ccccn3c2/N=C/c2ccc(Br)cc2)cc1 | -24% | nt | 30% | 10µM* | -29%[10 µM] | -112*
NS(=O)(=O)c1ccc(N=Nc2c(-c3ccccc3)[nH]n(-c3nc(-c4ccccc4)cs3)c2=O)cc1 | 5.6µM* | -1 | 2% | -3%[46.1 µM] | 22%[10 µM] | ?
COC(=O)[C@@]1(Cc2ccc(OC)cc2)[C@H]2c3cc(C(=O)N4CCCC4)n(Cc4cc(F)c(F)c(F)c4)c3C[C@H]2CN1C(=O)c1ccccc1 | nt | nt | 3% | nt | -58% | nt
C=C(C)C(O)/C=C/CCCCCCC (stereo not drawn) | nt | nt | nt | nt | -52%[10 µM] | nt
COC(=O)C(NC(=O)c1ccc(C)cc1)(Nc1cccc(C)n1)C(F)(F)F (stereo not drawn) | 3% | 1 | 9% | -10%[46.1 µM] | 6%[10 µM] | -100*
CCn1c(=S)ccc2ccc(OC)cc21 | 1% | ? | ? | ? | -9% | 23
CC[n+]1c(C=C2C=C(C)OC(C)=C2)sc2ccccc21 | 4µM* | nt | 25% | -40% | -97% | nt
CC(=O)NCCNc1ncnc2ccc(-c3ccc(C(=O)N(C)C)cc3)cc12 | nt | nt | 4% | nt | 14% | nt
O=C(Nc1ccc(OC(F)(F)F)cc1)c1[nH]ncc1[N+](=O)[O-] | -20% | nt | -5% | -1% | 19% | nt
SMILES | HTT aggregate | IMPase inh | IMPase Li inh | NPSR antagonist | HTT cytoprotect | PNC inhibitor
C=CCn1cc(/C=N/Nc2nc3ccccc3[nH]2)c2ccccc21 | 9% | 4 | 14% | 10µM* | -20%[10 µM] | -4
COc1cc2c(cc1OC)CN(Cc1nc3ccsc3c(=O)[nH]1)CC2 | 4µM* | -4 | 18%[38.3 µM] | -6%[46.1 µM] | 23%[10 µM] | -83*
CN1CC(c2ccccn2)C2(SC(=S)N(Cc3ccccc3)C2=O)C12C(=O)Nc1ccccc12 (stereo not drawn) | 9% | 1 | -8%[38.3 µM] | -30%[46.1 µM] | -30% | 16
O=C(Cc1cccc2ccccc12)Nc1ccc(-c2cc3ccccc3oc2=O)cc1 | -28% | 3[1.84 µM] | -17%[38.3 µM] | 30%[46.1 µM] | -4%[10 µM] | -83*
Cc1ncn(-c2ccccc2O)c1C | nt | nt | -10% | nt | -2%[10 µM] | nt
Cc1noc(C)c1CSc1nc2[nH]ncc2c(=O)n1-c1ccccc1 | ? | 11 | 8% | 16%[46.1 µM] | -64%[10 µM] | -100*
Cc1ccc(-c2cc(C(=O)O)c3cc(Br)ccc3n2)o1 | 0% | nt | 11µM* | -15% | nt | -28
Cc1nn(Cc2ccccc2)c(C)c1NC(=O)CSc1nc(C2CC2)nc2c1cnn2-c1ccccc1 | ? | 3 | 2% | -4%[46.1 µM] | 15%[10 µM] | -88*
CCOC(=O)c1c(-c2ccccc2)csc1NC(=S)NC | -24% | nt | -16% | -20% | 20%[10 µM] | 12
O=C(C[C@@H](C(=O)O)N1CCOCC1)c1ccccc1 | nt | nt | -1% | nt | 12%[10 µM] | nt
COc1ccccc1CN(Cc1nc2ccccc2c(=O)[nH]1)C(=O)Nc1ccc(C)cc1 | 18% | -2 | 52%[38.3 µM] | -21%[46.1 µM] | -43% | -15
Cc1ccc(-c2nc3ncccn3c2Nc2ccc3c(c2)OCO3)o1 | 7% | 19 | 35% | -16% | 1%[10 µM] | -119*
